According to PubChem BioAssay (NCI):
Compounds without any hit were thinned out: in the full panel of roughly 83,000, 20% have a hit.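 Treatment: one concentration, 48 hours, 96-well format. Scoring: percent growth, with anything below 10 considered active.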 Values without a mark were called inactive. Active and inactive are the calls of the source.

Columns and labels:
Test in all cases: NCI-60 one-dose screen, 48 h (100 = growth as untreated, 0 = no growth, -100 = all killed)
Details in all cases: 10 µM unless noted
[1] = system: DU-145 prostate
[2] = system: K-562 leukemia
[3] = system: MALME-3M melanoma
[4] = system: MDA-MB-231 breast
[5] = system: RXF 393 renal
[6] = system: SF-268 CNS
[7] = system: SF-295 CNS
[8] = system: SF-539 CNS
[9] = system: UACC-257 melanoma
[10] = system: M14 melanoma

SMILES | growth [1] | growth [2] | growth [3] | growth [4] | growth [5] | growth [6] | growth [7] | growth [8] | growth [9] | growth [10]
CN1CCN(CC(=O)N(C)c2ccc(N=C(c3ccccc3)c3c(O)[nH]c4ccc(C#N)cc34)cc2)CC1 | 32.8% | 11% | 35.5% | 42.5% | 3.21% (active) | 32% | 18.2% | -20.2% (active) | 78.5% | 30.7%
COc1cc(NC(C)CCCN2C(=O)c3ccccc3C2=O)c2nccc(C)c2c1OC (stereo not given) | 124% | 60.9% | 81.2% | 84.7% | 106% | 104% | 119% | 119% | 106% | 135%
CC(=O)n1cc(/C=C2\N=C(c3ccc(Cl)cc3)N(c3ccc(S(=O)(=O)Nc4nccs4)cc3)C2=O)c2ccccc21 | 102% | 59.6% | 120% | 95.5% | 86.7% | 83% | 85.6% | 90.6% | 99.7% | 83.4%
O=C1CCC(=O)N1C1CCCCC1 | 107% | 107% | 82.6% | 103% | 109% | 97.6% | 97.5% | 101% | 108% | 94.5%
O=C(O)c1ccc(-n2cc(/C=N/Nc3ccc(F)cc3)c(-c3cccc(C(F)(F)F)c3)n2)cc1 | 81.6% | 11.1% | 88.2% | 87.8% | 101% | 67% | 54% | 75.6% | 91.2% | 51.3%
O=C(NCCNc1nccc(-c2c(-c3cccc(O)c3)nc3sccn23)n1)c1ccccc1 | 90.4% | 62.7% | 9.31% (active) | 80% | 62.6% | 80.7% | 67.4% | 73.2% | 11.3% | 15.3%
O=C(NCCNc1nccc(-c2c(-c3cccc(O)c3)nc3sccn23)n1)c1cccc(C(F)(F)F)c1 | 91.4% | 56.2% | 0.753% (active) | 76.2% | 79.9% | 86.7% | 69.6% | 100% | 14.4% | 17.5%
NC(CCCC(N)C(=O)c1ccccc1)C(=O)O (stereo not given) | 105% | 98.9% | 95.9% | 109% | 112% | 99.6% | 102% | 97.5% | 82.5% | 102%
c1ccc(CNCCN(CCNCc2ccccn2)Cc2ccc3ccccc3c2)nc1 | 13.7% | -0.99% (active) | 24.6% | 4.02% (active) | 45.1% | 19% | -35.6% (active) | -34.8% (active) | 31.7% | -49.4% (active)
O=C(Nc1ccc(-n2cc(-c3ccncc3)c(-c3ccc(O)c(Cl)c3)n2)cc1)c1ccc(Cl)c(Cl)c1 | 46.1% | 11.7% | 46.8% | -33.8% (active) | -83.2% (active) | 54.5% | -16.3% (active) | 10.6% | 69.5% | -35.7% (active)
COc1cc2ncn3c(=O)c4c5c(sc4nc3c2cc1OC)CCCCC5 | 111% | 97.3% | 93.7% | 91.7% | 105% | 93.7% | 105% | 100% | 105% | 106%
CCOC(=O)CSc1nnc(-c2cc3c([nH]c4ccccc43)c(-c3cccc(O)c3)n2)n1-c1ccc(C)cc1 | -0.541% (active) | 16.8% | 80.3% | 45% | 79.5% | 74.7% | 99.9% | 78% | 91.3% | 44.5%
COc1ccc(-c2c(C#N)cnc(N)c2-c2nc3cc(C)c(C)cc3[nH]2)cc1 | 37.4% | 51.6% | 45.9% | 53.4% | 56.6% | 57.1% | 27.3% | 92% | 70% | 51.2%
O=C(Nc1cccc(-n2ccc3c(NC(=O)c4ccccc4)nccc32)c1)Nc1ccc(Cl)c(C(F)(F)F)c1 | -19.3% (active) | 3.03% (active) | 33.6% | 13.7% | -41.7% (active) | 8.59% (active) | -6.24% (active) | 8.31% (active) | 46.2% | 2.96% (active)
O=C(NNC(=O)c1ccc([N+](=O)[O-])cc1)c1ccc([N+](=O)[O-])cc1 | 113% | 93.6% | 112% | 117% | 111% | 101% | 94.2% | 91.4% | 111% | 95.4%
C=C1C(=O)O[C@H]2[C@H]1CC/C(COC(=O)OC/C1=C/CC[C@@]3(C)O[C@H]3[C@H]3OC(=O)[C@@H](CN(C)C)[C@@H]3CC1)=C\CC[C@@]1(C)O[C@@H]21 | 15.3% | 1.85% (active) | -34.7% (active) | -10.4% (active) | -81.5% (active) | 63.1% | 94.7% | -12.1% (active) | -28% (active) | -22.9% (active)
CC(=S)Nc1ccccc1 | 103% | 101% | 89% | 95.5% | 107% | 107% | 105% | 102% | 82.7% | 96.6%
O=C1CCC(c2c(O)cc(O)c3c(=O)c(O)c(-c4ccc(O)c(O)c4)oc23)N1 (stereo not given) | 105% | 96.1% | 89.6% | 118% | 99.8% | 96.4% | 101% | 103% | 86.1% | 101%
CCNc1ncnc2n[nH]nc12 | 104% | 97% | 102% | 111% | 112% | 99.5% | 95% | 101% | 92.9% | 99.7%
CC1CCc2cc(F)cc3c(=O)c(C(=O)O)cn1c23 (stereo not given) | 110% | 92.6% | 99.9% | 82.8% | 108% | 105% | 97.6% | 107% | 101% | 97.6%
NS(=O)(=O)c1ccc(CCN2C(=O)/C(=C\c3ccc(Cl)cc3)C=C2c2ccc(Oc3ccccc3)cc2)cc1 | 89.4% | 47.8% | 82% | 72.9% | 70.3% | 82.7% | 77.3% | 97.7% | 92.4% | 73.7%
O=C(O)c1ccc(-c2nn(-c3ccc(C(=O)O)cc3)cc2/C=N/Nc2c(F)c(F)cc(F)c2F)cc1 | 105% | 105% | 93.7% | 105% | 112% | 93.2% | 102% | 102% | 95.7% | 96.6%
COc1ccc(-c2cc(-c3nnc(SC/C(=N\O)c4ccccc4)n3-c3ccccc3)c3ccccc3n2)cc1 | 111% | 113% | 100% | 103% | 117% | 102% | 104% | 102% | 104% | 116%
Cc1cc(Nc2ccc(Cl)c(Cl)c2)nc(N)n1 | 94.3% | 87.4% | 121% | 101% | 72.9% | 95.2% | 96.8% | 99.9% | 77.1% | 91.6%
Nc1ccc(S(=O)(=O)Nc2cc(I)cc(I)c2)cc1 | 124% | 78.5% | 118% | 102% | 97.2% | 108% | 113% | 111% | 99.7% | 110%
Nc1ncnc2c1c(-c1ccc(Oc3ccccc3)cc1)nn2C[C@H]1SSC[C@H]1O | -22.6% (active) | -16.9% (active) | 13.9% | 9.82% (active) | -4.66% (active) | 20.1% | 20.7% | 10% | 1.69% (active) | -66.7% (active)
NC(=O)C1=C[C@H]2[C@H]3C=C[C@@]2(O)C(=O)O[C@@H]3O1 | 45.9% | 61.8% | 4.54% (active) | 61.5% | 8.42% (active) | 58.2% | 88.5% | 65.6% | 28.9% | 32%
